Hits are enriched below; roughly 5.3% of the tested compounds scored in any of these assays.
LASV entry inh: qHTS for Inhibitors of binding or entry into cells for Lassa Virus; Lassa virus pseudotype entry inhibition, cell reporter; Potency, µM (titrated, usually from 37.9 µM), without a hit: at the highest dose activity change, negative = inhibition, hits mostly inhibitors; 300,000 compounds, 1.2% hits; calls by dose curve; tested in HEK293 cells; also: nearly all actives have a fitted effect of over 50% in size
Vaccinia mCherry: qHTS for Stage-Specific Inhibitors of Vaccinia Orthopoxvirus: mCherry Reporter Primary qHTS. Vaccinia virus mCherry reporter infection, fluorescence. Potency, µM (doses to about 36.5 µM), for the others: at the highest dose activity change, negative = inhibition, actives largely listed as inhibitors. 310,000 compounds, 0.63% hits; calls by dose curve; tested in A549 cells; also: nearly all actives have a fitted effect of over 35% in size
HCV inhibitor: qHTS Assay for Inhibitors of Hepatitis C Virus (HCV) | Potency, µM (titrated, usually from 41.8 µM), for the others: at the highest dose activity change, negative = inhibition, most hits filed as inhibitors | 340,000 compounds, 3.4% hits | Huh7.5.1 HCVcc-Cre infection, luciferase reporter, 44 h; active = well fitted inhibition curve with a large enough effect; inconclusive = small, poorly fitted or top-dose-only effect, or another doubt; inactive = no such curve, though single readings can be large or run the other way
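Antiviral activity was scored by luciferase reporter output from cells infected with HCVcc-Cre (~0.5 moi) in presence of compound, 44 h infection period, cells seeded 1,000/well 4 h prior.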
Vaccinia Venus: qHTS for Stage-Specific Inhibitors of Vaccinia Orthopoxvirus: Venus Reporter Primary qHTS; AID 720580, 2013; Potency, µM (titrated, usually from 36.5 µM), for the others: at the top dose activity change, negative = inhibition, usual class: inhibitors; 330,000 compounds, 0.46% hits; Vaccinia virus Venus reporter expression, fluorescence; calls by dose curve; tested in A549 cells; also: nearly all actives have a fitted effect of over 30% in size
MARV entry inh: qHTS for inhibitors of binding or entry into cells for Marburg Virus; 300,000 compounds, 1.8% hits; Potency, µM (highest dose often 37.8 µM), without a hit: at the top dose activity change, negative = inhibition, most hits filed as inhibitors; Marburg virus pseudotyped entry inhibition, cell reporter; calls by dose curve; tested in HEK293 cells
FMDV antiviral: High Throughput Screening for Foot and Mouth Disease Virus Antivirals. FMDV antiviral cell-based qHTS. 410,000 compounds, 1.2% hits. Potency, µM (series often up to 57.9 µM), for inactives: at the highest dose activity change, negative = inhibition, most hits filed as inhibitors; calls by dose curve; tested in HEK293T cells; also: read-out not given here; nearly all actives have a fitted effect of over 45% in size
* = called active by the depositor; i = inactive; ? = inconclusive; . = no result given; ! = not confirmed by another sample; [ ] = another dose, or the depositor's remark. % is scaled to controls: 0 for no effect and ±100 for the full control effect; potency is read from the fitted curve at half-maximal effect.

SMILES	LASV entry inh	Vaccinia mCherry	HCV inhibitor	Vaccinia Venus	MARV entry inh	FMDV antiviral
C=C(C)CCCN1C=C(C(=O)OCC)C(c2ccccc2)NC1=O (centres undefined)	?	.	.	.	-14%[14.2 µM]	.
O=C(c1nn2c(C(F)(F)F)cc(-c3ccccc3)nc2c1Cl)N1CCN2CCCC2C1 (centres undefined)	-17%[46.1 µM]	?	11µM*	-28%	?	-2%
O=C(NC(=O)c1ccccc1)Nc1ccccc1	?	0%	6%	-5%	2.8µM*	-44%
CN1CCN(c2ccc(Nc3c4ccccc4nc4ccccc34)cc2)CC1	.	.	.	.	.	-26%
COc1cc(/C=N/NC(=O)c2cc(-c3cccn3C)n[nH]2)cc(OC)c1OC	-3%	.	-6%	.	-9%	?
Cc1ccc(-n2c(C)cc(/C=C3/C(=O)NC(=O)N(C)C3=O)c2C)cc1	10%	-12%	-11%	-12%	-1%	13%
CCOC(=O)N1CCN(Cc2nc(N)nc(Nc3ccc(OC)cc3)n2)CC1	8%	-20%	?	-14%	2%	12%
CSc1nc(NCCOC(C)=O)c(C#N)c(-c2ccc(C(C)(C)C)cc2)n1	4%[46.1 µM]	-19%	.	-14%	?	?
Cn1c(=N)n(CC(=O)c2ccccc2)c2ccccc21	7.1µM*	?	-17%	-1%	2µM*	0%
Cc1ccc(-c2[nH]ncc2/C=N/n2c(COc3ccccc3C)nc3ccccc3c2=O)cc1	?	?	?	11µM*	11µM*	-17%
CCC1CCCCN1CCCNC(=O)c1cc2c(=O)oc3ccc(C)cc3c2s1 (centres undefined)	.	.	13µM*	.	.	7%
CN(C)c1ccc(N=Cc2ccnc3ccccc23)cc1	.	-14%	.	15%	.	.
Cc1cccc(CN2Cc3cccc4c3[C@H](C=CC4)CC2=O)c1	.	i	.	-9%	.	.
CSc1nc2ccc(NC(=O)c3ccccn3)cc2s1	2µM*	-4%	-3%	-21%	?	-49%
CCOC(=O)c1ccc2c(c1)n(CC)c(/C=C/N(C)c1ccccc1)[n+]2CC	?	-12%	?	-15%	?	?
COc1cc2c(cc1NC(=O)c1cccc(S(=O)(=O)N(C)C)c1)oc1ccccc12	-37%	?	1.4µM*	?	?	21%
CCN(C[C@H]1N[C@@](Cc2ccccc2)(C(=O)OC)[C@H]2C(=O)N(C)C(=O)[C@@H]12)S(=O)(=O)c1ccc(C(F)(F)F)cc1	.	-16%	?	0%	.	-24%
Cc1cc(C)cc(NC(=O)/C=C/c2ccc([N+](=O)[O-])s2)c1	-16%	-30%	?	-6%	-20%	-28%
COc1cccc(COc2cc3ccccc3nc2C)c1	?	.	5.6µM*	.	?	?
COc1ccc2[nH]c3nc(SC(C)C)nnc3c2c1	2.2µM*	-14%	-19%	-9%	?	13µM*
O=C(Nc1ccc(N2CCOCC2)cc1)c1ccc(Cl)c(S(=O)(=O)N2CCCCC2)c1	.	.	2.5µM*	.	.	?
CC(C)(C)NC(=O)CN1CCCN(C(=O)COc2ccc(Cl)c3ccccc23)CC1	?	?	-14%	-13%	-2%	-10%
COc1cccc(/C=N/NC(=O)c2cc3cc([N+](=O)[O-])ccc3s2)c1O	?	5µM*	?	?	1.8µM*	-6%
COc1cc(Cl)c(C)cc1NC(=O)c1ccc(CN2C(=O)CCn3nc(C)cc32)cc1	21%[46.1 µM]	-10%	.	-8%	.	-8%
O=C(C1CCN(S(=O)(=O)N2CCOCC2)CC1)N1CCN(c2ccccc2F)CC1	?	.	-3%	.	7%	-5%
SMILES	LASV entry inh	Vaccinia mCherry	HCV inhibitor	Vaccinia Venus	MARV entry inh	FMDV antiviral
Cc1ccc(-c2csc3ncnc(Sc4nnc(CN5CCCCCC5=O)o4)c23)cc1	?	.	?	.	?	14µM*
Cc1cccc(C(=O)NCC2Cc3cc(F)cc(-c4cnccn4)c3O2)n1 (centres undefined)	.	-7%	.	1%	.	-15%
O=C1/C(=C/Nc2ccc3c(c2)OCO3)CCc2ccccc21	1.4µM*	?	?	-16%	?	?
CCN1C(=NCc2ccccc2)N[C@@H](CCc2ccccc2)[C@H](C(=O)OC)[C@H]1C	.	.	.	.	-18%[14.2 µM]	.
Cc1ccc(S(=O)(=O)N2CCN(C(=O)c3cc4c(C)nn(-c5ccccc5C)c4s3)CC2)cc1	?	?	?	?	18µM*	-31%
O=c1c(N2CCc3ccccc3C2)csc2ccc(Br)cc12	2%[46.1 µM]	-18%	.	-8%	.	-10%
CCCCN(C(=O)c1cc2c(s1)CCC2)c1c(N)n(CCCC)c(=O)[nH]c1=O	21%	-12%	11µM*	8%	8%[46.1 µM]	-1%
Cc1ccc(Nc2c(-c3ccc(N4CCOCC4)cc3)nc3ncccn23)c(C)c1	-3%[46.1 µM]	?	?	-6%	?	13%
C=CCOC(=O)N[C@@H](c1coc2ccccc2c1=O)[C@@H](C)C=CCC(=O)OC	.	.	.	.	-3%[14.2 µM]	.
O=C(c1ccco1)N(CCC(c1ccccc1)c1ccco1)Cc1ccccc1 (centres undefined)	?	i	-19%	-13%	?	?
Cc1ccc(C(=O)OCn2ncc(Cl)c(Cl)c2=O)cc1	23µM*	.	2.5µM*	.	15µM*	16µM*
Cc1ccc(C(C)C)c(OCC(=O)Nc2nc3c(s2)CCCC3)c1	3.2µM*	-13%	.	8%	?	-3%
Cc1cccc(/C=C/C(=O)c2cc(Br)ccc(=O)c2O)c1	?	.	14µM*	-3%	?	?
CC(C)CC(=O)NC(c1cccs1)c1ccc2cccnc2c1O (centres undefined)	?	6.3µM*	2.8µM*	?	10µM*	8%
O=C1CCN(Cc2ccccc2)C=C1c1ccc(Br)cc1	.	i	10µM*	-21%	.	0%
CCc1ccccc1NC(=S)N(CCN(C)C)C(C)c1cccnc1 (centres undefined)	-16%	2%	11%	-6%	27%[46.1 µM]	-2%
Cc1ccc(-c2nnc(Nc3ccc(Cl)cc3)c3ccccc23)cc1S(=O)(=O)NCC1CCCO1 (centres undefined)	-29%[46.1 µM]	0%	.	-27%	?	20%
CC1CCCN(C(=O)N2c3ccccc3Sc3ccccc32)C1 (centres undefined)	?	.	-19%	.	?	-30%

Bioassay records from PubChem BioAssay.
